In PubChem BioAssay AID995 (National Center for Advancing Translational Sciences (NCATS), 2007):
In all, about 72,000 compounds went through this assay and about 710 (0.99%) were called active. Not shown: some 7% with an inconclusive outcome. Calls come from the whole dose curve; as a rule, active = well fitted inhibition curve with a large enough effect; inconclusive = small, poorly fitted or top-dose-only effect; inactive = no such curve, though single readings can be large or run the other way. Many of the other results were omitted from the sample, so actives are more common in it than they were.

Test: qHTS Assay for Inhibitors of the ERK Signaling Pathway using a Homogeneous Screening Assay; note: nearly all actives have a fitted effect of over 55% in size
Conditions: HEK293-V1b, vasopressin-stimulated pERK AlphaScreen; series mostly up to 57.5 µM
Summary of the method: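 Overnight-seeded V1b-HEK293 cells in 1% FBS got compound, then vasopressin (25 nM final, 5 min, 37C), then lysis buffer. AlphaScreen detection of phospho-ERK; activity normalized to basal and full-stimulation controls.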
% is set by controls: 0 for no effect and ±100 for the full control effect; potency is the fitted concentration of half-maximal effect.

Potency, inactive:
CCCCCCCCCCCC(=O)O[C@H](CC(=O)O)C[N+](C)(C)C
Cc1ccnc(SCCn2c(Br)nc3c2c(=O)[nH]c(=O)n3C)n1
CCC1=C(OC(=O)N(CC)CC)N2C(=O)OC(=NCC3CC3)[C@]2(C)[C@H]2C1=CC[C@H]1C(=O)N(CC(=O)OC)C(=O)[C@H]12
COCc1[nH]nc2c1C(C1C=CCCC1)C(C#N)=C(N)O2 (stereo unspecified)
CCC[C@@H]1C[C@@]1(CCC)C(NS(=O)(=O)c1cccc2cccnc12)c1ccc(Cl)cc1 (stereo partly specified)
CCCN(C/C=C\I)[C@@H]1CCc2cccc(O)c2C1
NS(=O)(=O)c1cc(Cl)c(Cl)c(S(N)(=O)=O)c1
COCCn1c(=O)c(CCc2ccccc2)nc2cnc(N3CCNCC3)nc21
COc1c(C(C)C)oc2cc3oc(=O)ccc3cc12
CCC1=C(OC(=O)N(CC)CC)N2C(=O)OC(=NCCc3c[nH]c4ccccc34)[C@]2(C)[C@H]2C1=CC[C@H]1C(=O)N(CC)C(=O)[C@H]12
COc1cc(OC)c2c(c1Cl)OC1(C2=O)C(O)=CC(=O)CC1C (stereo unspecified)
O=C(c1ccco1)N1CCN(C(=O)C2CC(c3ccc(F)cc3)=NO2)CC1 (stereo unspecified)
COc1ccc(-c2nc(SCC(=O)N3CCOCC3)n[nH]2)cc1
CCCCCn1c(SCCC(C)C)nc2c1c(=O)[nH]c(=O)n2C
C=C1C([C@@]2(C)C(OC(C)=O)CC(=O)O[C@@](C)(COC(C)=O)C2CC(=O)OC)C(OC=O)C(OC(=O)C(O)C(C)CC)[C@]2(C)C(c3ccoc3)CC(=O)C12O (stereo partly specified)
Fc1ccc(Br)cc1/C=N/n1cnnc1
CC(C)CO
COCCn1c(=O)c(-c2cc(F)cc(F)c2)nc2cncnc21
O=C(NCCN1CCOCC1)c1c(F)c(F)c(F)c(F)c1F
Cc1ccccc1NC(=O)CNc1ccccc1N1CCCCC1
FC(F)(F)c1ccccc1-c1cc(NCc2ccccc2)ncn1
COC(=O)[C@@H]1C[C@@]2(O)[C@H](O)[C@H](O)[C@H](O)C[C@H]2N1Cc1ccc(C(C)(C)C)cc1
Cn1c(=O)c(-c2ccccc2)nc2cnc(N3CCNCC3)nc21
O=C(c1csnn1)N1CCC2(CCN(Cc3nccs3)CC2)CC1
COC(=O)[C@@]1(Cc2ccc(OC)cc2)[C@H]2c3cc(C(=O)N4CCCC4)n(Cc4ccc(OC(F)(F)F)cc4)c3C[C@H]2CN1C(=O)c1ccccc1
CCn1c(SCC(=O)Nc2nc3ccc(OC)cc3s2)nnc1-c1ccoc1C
COC1C[C@@H](O[C@@H]2C(C)C(=O)OC(C)C(C)C(O)C(C)C(=O)[C@@]3(CO3)CC(C)C(OC3OC(C)CC(N(C)C)C3O)C2C)OC(C)[C@@H]1O (stereo partly specified)
CCC(CCC(C)C1CCC2C3CC=C4CC(O)CC[C@@]4(C)C3CC[C@@]12C)C(C)C (stereo partly specified)
Cn1cccc1C(=O)N1CCC2(CC1)CN(c1cccc(-c3ccccc3)c1)C2
Cc1ccc(NC(=O)c2cccc(N(C)C)c2)cc1NC(=O)c1ccc(O)cc1
Clc1ccc(C2[C@H]3CN(CC4CCCCC4)[C@H](c4ccccc4)C34CC2(c2cccnc2)C4)cn1 (stereo partly specified)
COc1ccccc1-c1nnc(SCC(=O)Nc2cc(C)on2)o1
COc1ccc(CCC(=O)c2c(O)cc(OC3OC(CO)C(O)C(O)C3O[C@@H]3OC(C)C(O)C(O)C3O)cc2O)cc1O (stereo partly specified)
COC(=O)[C@H]1[C@H]2C[C@H]3c4[nH]c5ccccc5c4CCN3C[C@@H]2CC[C@@H]1O
Cc1cnc(CNc2cc(-c3c(C)noc3C)ncn2)cn1
COc1ccc(C2CC(=O)c3c(O)cc(OC4OC(COC5OC(C)C(O)C(O)C5O)C(O)C(O)C4O)cc3O2)cc1O (stereo unspecified)
CC1OC(OCC2OC(Oc3c(-c4ccc(O)c(O)c4)oc4cc(O)cc(O)c4c3=O)C(O)C(O)C2O)[C@@H](O)C(O)C1O (stereo partly specified)
O=C(NCc1cccs1)c1ccc2c(c1)ncn2C1CCCC1
O=C1OC(C(O)CO)C(O)=C1O (stereo unspecified)
CC1(C)SC2c3ccccc3C(=O)N2[C@@H]1C(=O)NCc1ccco1 (stereo partly specified)
CC1(C)C=CC(=O)[C@]2(C)C1CC(=O)[C@]1(C)C2CC[C@@]2(C)C(c3ccoc3)OC(=O)C3OC321 (stereo partly specified)
C=CC(=O)OCCOCCOCCOCCOC(=O)C=C
O=C(NCCCN1CCN(C2CCCCC2)CC1)Nc1ccccc1C(F)(F)F
CN1CC(=O)N=C1N
c1nc(COc2nsnc2N2CCOCC2)cs1
CC1=C(/C=C/C(C)=C/C=C/C(C)=C/C=C/C=C(C)/C=C/C=C(C)/C=C/C2=C(C)CCCC2(C)C)C(C)(C)CCC1
C=CCn1c(CSc2nc3ccccc3s2)nnc1SCC(=O)NCc1ccco1
CC1=C(C(=O)OCc2ccccc2)C(c2ccc(C(F)(F)F)cc2)NC(=O)N1CCCCCC(=O)O (stereo unspecified)
O=C(O)C(O)[C@@](O)(Cc1ccc(O)cc1)C(=O)O (stereo partly specified)
CC1(C)OC2CC3C4CCC5=CC(=O)CCC5(C)C4(F)C(O)CC3(C)[C@]2(C(=O)CCl)O1 (stereo partly specified)

Potency, active:
O=C(c1ccco1)N1CCN(C(=O)C2CC(c3ccc(Cl)c(Cl)c3)=NO2)CC1 (stereo unspecified) 20 µM
Cn1nnnc1SCC(=O)N1CCN(Cc2ccccc2)CC1 31.6 µM
O=C(NCCN1CCOCC1)c1ccc2c(c1)ncn2C1CCCC1 25.1 µM
C=CC(=O)c1ccc2ccccc2c1 10 µM
O=C(CCc1ccccc1)Nc1cccc(-c2nnc(-c3ccco3)o2)c1 25.1 µM
Cc1ccnc(-n2sc3ccccc3c2=O)n1 39.8 µM
Cc1ccc(-c2nn(CC(C)(C)C)c3ncnc(N)c23)cc1 7.94 µM

activity, negative = inhibition, inactive:
Clc1ccc(C=Nc2ccc3c(c2)Cc2ccccc2-3)c(Cl)c1 9.67% [at 11.5 µM]
CC(C)=CCC/C(C)=C/CO/N=C1/C[C@@H](O)[C@@H](O)[C@@H]2[C@@H]3C(=O)N(C(C)(C)C)C(=O)[C@H]3CC[C@H]12 7.53% [at 11.5 µM]
Cc1cc(OCC(=O)O)c(Cl)cc1Cl -16.5% [at 11.5 µM]
c1ccc(CCN2CCN=C2Cc2ccccc2)cc1 9.2% [at 11.5 µM]
